CYP2C9 inhib: blocks human cytochrome P450 2C9. P11712. AID 777. CYP2C9 Supersomes, luciferin-H conversion, luminescence. 96,000 tested, 20% active. inhibition, % at 5 µM;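 active = blocking of liver enzyme CYP2C9 beyond about 50% at 5 µM, limit read from the data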
CYP2C19 act: increases human CYP2C19 enzyme activity | 96,000 tested, under 10 active | P33261 | AID 1025 | recombinant CYP2C19, luciferin-H EGE luminescence; active compounds read high; 0 = fully inhibited enzyme, 1 = untreated enzyme | activation factor at 5 µM;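 active = activation factor of at least 2 at 5 µM in the primary screen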;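 also: 0 = wells with 2.5 mM tranylcypromine and 1 = vehicle-only wells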
CYP2C9 act: activators of human CYP2C9; P11712; recombinant CYP2C9, luciferin-H conversion, luminescence; active compounds read high; factor 1 = untreated enzyme, 0 = blocked; activation factor at 5 µM; 96,000 tested, 1.4% active; AID 1024;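 active = activation factor of 2 or more for CYP2C9 at a 5 µM dose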;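 also: 0 = sulfaphenazole-blocked wells and 1 = vehicle-only wells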
Mac1 fbg inh: CD11b/CD18-fibrinogen binding inhibition; P05107+P11215; 93,000 tested, 0.54% active; inhibition, % at 10 µM; K562 CD11b/CD18 adhesion to fibrinogen, ATPlite luminescence; Mn2+ added to activate the integrin;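 active = primary inhibition of 50% or more at 10 µM, then 40% or more on retest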
Target sequence (P05107 whole entry, looked up, other chains not shown): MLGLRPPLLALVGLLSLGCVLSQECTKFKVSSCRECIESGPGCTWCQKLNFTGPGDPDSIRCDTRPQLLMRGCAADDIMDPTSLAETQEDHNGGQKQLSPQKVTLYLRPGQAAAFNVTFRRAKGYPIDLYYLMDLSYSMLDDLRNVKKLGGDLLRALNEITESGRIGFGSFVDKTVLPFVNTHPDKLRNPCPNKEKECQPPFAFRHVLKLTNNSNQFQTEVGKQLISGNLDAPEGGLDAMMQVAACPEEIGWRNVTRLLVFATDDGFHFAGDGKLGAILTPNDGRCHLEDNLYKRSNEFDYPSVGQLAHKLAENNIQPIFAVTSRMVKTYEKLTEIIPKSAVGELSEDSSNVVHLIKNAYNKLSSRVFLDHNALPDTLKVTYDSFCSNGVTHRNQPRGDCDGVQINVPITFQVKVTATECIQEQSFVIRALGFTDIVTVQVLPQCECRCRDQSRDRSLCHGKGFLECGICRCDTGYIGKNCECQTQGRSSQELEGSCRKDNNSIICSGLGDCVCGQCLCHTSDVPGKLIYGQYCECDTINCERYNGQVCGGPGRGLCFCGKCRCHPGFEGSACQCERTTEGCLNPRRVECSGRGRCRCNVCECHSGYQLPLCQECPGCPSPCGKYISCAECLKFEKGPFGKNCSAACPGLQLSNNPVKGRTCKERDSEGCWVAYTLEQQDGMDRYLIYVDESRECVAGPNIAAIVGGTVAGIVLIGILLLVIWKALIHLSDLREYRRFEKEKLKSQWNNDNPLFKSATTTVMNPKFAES
CYP2C19 inh: inhibitors of human CYP2C19; P33261; 96,000 tested, 21% active; inhibition, % at 5 µM; CYP2C19 Supersomes, luciferin-H EGE luminescence, 30 min;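 active = CYP2C19 inhibition above a set limit at 5 µM in the primary screen, cut at about 50% in these data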;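 also: plate controls were negative control wells for no effect and 2.5 mM tranylcypromine positive control for full effect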
CD11b adhes enh: enhancers of human CD11b/CD18 binding to fibrinogen | K562 CD11b/CD18 adhesion to fibrinogen, ATPlite luminescence | activation, % at 10 µM | 93,000 tested, 0.07% active;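 active = 10 µM primary screen giving 50% or more activity, confirmed by 40% or more on retest at that dose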
* hit, by the source's call; . = no result given. The list is not random: actives were taken first. Their share in the collection is about 28%.

SMILES	CYP2C9 inhib	CYP2C19 act	CYP2C9 act	Mac1 fbg inh	CYP2C19 inh	CD11b adhes enh
Cc1ccc(OCc2nnc(SCc3cc(=O)[nH]c4ccccc34)n2-c2ccccc2)cc1	.	.	.	-19	.	-2
COc1ccc(C(=O)NC2CC(C)(C)Cc3occc32)cc1 (stereo not drawn)	.	.	.	-1	.	0
C=CCc1cc(C(=O)N2CCCCC2)ccc1O	34	0.1	0.7	-6	89*	4
O=C(CSc1nnnn1-c1ccccc1)N1CCc2ccccc2C1	15	0.4	0.8	-16	65*	1
CC(=O)c1ccc(N(C(=O)Cc2c[nH]c3ccccc23)C(C(=O)NC2CCCCC2)c2cccs2)cc1 (stereo not drawn)	58*	0.4	0.4	-1	65*	-2
CCOC(=O)c1cccc(NC(=O)C2CCN(S(=O)(=O)c3cccs3)CC2)c1	84*	0.1	0.2	11	88*	-2
COc1ccc(C(=O)N2CCCC(c3nc(-c4cccs4)no3)C2)cc1OC (stereo not drawn)	4	0.5	1	4	55*	3
COc1ccc(C(=O)Nn2c(SCC(=O)N3CCC(C)CC3)nc3ccccc3c2=O)cc1	86*	0.6	0.1	.	39	.
COc1ccc(Br)cc1S(=O)(=O)n1ccnc1C	-142	0	2.4*	6	99*	-2
Cc1nc2ccccc2n1CC(=O)N/N=C\C=C\c1ccccc1	10	0.9	0.9	.	14	.
Cc1cc(N2C(=O)C(=O)/C(=C(/O)c3ccccc3)C2c2cccs2)no1 (stereo not drawn)	71*	1	0.3	-10	0	2
O=C(c1ccc2c(=O)n3c(nc2c1)CCCCC3)N1CCN(Cc2ccccc2)CC1	73*	0.4	0.3	-6	55*	-2
Nc1c(-c2ccccc2)cnn1-c1cccc(C(F)(F)F)c1	-36	0.7	1.4	-13	29	-2
O=C(CSc1n[nH]c(-c2cccs2)n1)N1CCN(S(=O)(=O)c2ccc3ccccc3c2)CC1	2	0.8	1	-18	23	-2
COC(=O)c1sc2cnccc2c1N	31	0.8	0.7	-12	21	-7
CCOC(=O)Cc1c(C)nc2c(-c3ccc(Cl)cc3)c[nH]n2c1=O	67*	0.9	0.3	13	7	0
CN(C)S(=O)(=O)N1CCc2ccccc21	-130	0.8	2.3*	2	17	-2
CCN(CC)CCNS(=O)(=O)c1ccc(OC)c(Br)c1	-52	0.7	1.5	3	32	-4
CCOc1cc(CNc2ccccc2)cc(Br)c1OCc1ccc(F)cc1	51*	0.7	0.5	17	33	-3
O=C(CN1C(=O)CCSc2ccccc21)Nc1ccccc1	70*	0.1	0.3	-11	92*	-4
Cn1c(SCc2cccc(C(F)(F)F)c2)nnc1-c1ccco1	14	0.3	0.9	-3	72*	-4
O=C1CC(c2ccccc2)n2nc(NC(=O)C3CCCO3)nc2N1 (stereo not drawn)	79*	0.1	0.2	-28	91*	-1
O=C(/C=C/Nc1ccc(F)cc1)c1ccco1	3	1	1	43	3	-8
Cc1ccc(NC(=O)CSc2ccccc2NC(=O)c2ccccc2)cc1Cl	.	.	.	6	.	-3
CCOC(=O)c1oc2ccccc2c1NC(=O)c1ccc(S(=O)(=O)N(C)C)cc1	48	0.9	0.5	.	13	.
SMILES	CYP2C9 inhib	CYP2C19 act	CYP2C9 act	Mac1 fbg inh	CYP2C19 inh	CD11b adhes enh
CCOc1cc2[nH]c(=S)n(CCOC)c(=O)c2cc1OCC	13	1.1	0.9	15	-10	3
O=S(=O)(NCc1cc(-c2ccccc2)no1)c1ccc(Cl)cc1	5	0.2	0.9	.	78*	.
COc1cccc(-c2nnc3n2N=C(C(C)(C)C)CS3)c1	30	0.3	0.7	.	68*	.
c1ccc(-n2nnnc2Oc2cccc3cccnc23)cc1	-166	0.1	2.7*	-13	90*	-1
Cc1ccccc1-c1nnc(SCCOc2ccc3c(C)cc(=O)oc3c2)o1	27	0.8	0.7	12	25	0
Cc1c(C(=O)NCc2ccco2)sc2nc(-c3ccccc3)cn12	40	0.7	0.6	-4	29	-2
COC(=O)C1=C(C)N=C2SCCC(=O)N2C1c1cc(Br)ccc1OC (stereo not drawn)	12	0.8	0.9	-5	15	-5
O=C(NC1CCCCCCC1)C1CCN(S(=O)(=O)N2CCC3(CC2)OCCO3)CC1	52*	0.4	0.5	.	60*	.
Cn1c(=O)c2c(-c3ccccc3)n(-c3ccccc3O)cc2n(C)c1=O	45	1	0.6	-8	1	2
CCCCOc1ccc(Cl)cc1CSc1nnc(C)n1N	20	0.8	0.8	-27	19	12
CCSc1nc(N2CCCCC2)c2c(c1C#N)CCCC2	93*	0.3	0.1	27	69*	-2
COc1ccc(C(=O)C/C(=C\C(=O)c2ccc(C)cc2)c2ccccc2)cc1	74*	0.5	0.3	.	48	.
CCOC(=O)Cn1nnnc1C(C(C)C)N(Cc1cccs1)Cc1cc2cc(C)ccc2[nH]c1=O (stereo not drawn)	64*	0.2	0.4	4	84*	1
CCOC(=O)c1cc(CC)sc1NC(=O)Cc1ccsc1	14	1	0.9	-4	3	-4
Cc1ccc(N/C(CSC(N)=O)=N\S(=O)(=O)c2ccc(C)cc2)cc1	-88	0.8	1.9	-8	17	-2
CCCC(c1nnnn1Cc1ccc(OC)cc1)N1CCN(c2ccccc2)CC1 (stereo not drawn)	82*	0.6	0.2	-22	44	-2
CC(=O)NC(C)C(=O)OCC(=O)Nc1ccc(Br)cc1 (stereo not drawn)	16	0.5	0.8	0	54*	-1
CCCC(=O)Nc1ccc(-c2nc3cc(C)c(C)cc3o2)cc1	-8	0.9	1.1	14	9	24
Cc1nn(CC(O)Cn2cnc3c2c(=O)n(C)c(=O)n3C)c(C)c1Br (stereo not drawn)	2	1	1	8	3	-4
CC(=O)Nc1c2c(nn1-c1ccc(C)cc1C)CSC2	-3	0.9	1	-3	12	0
COc1ccc(C(=O)CSc2nnc(CNc3ccc(C)cc3C)o2)cc1	-7	1	1.1	1	-1	5
O=C(NC1CCS(=O)(=O)C1)c1cccc(S(=O)(=O)N2CCCCC2)c1 (stereo not drawn)	-1	1	1	-7	-2	2
COc1cccc(-c2ccc(C#N)c(SCC(=O)NCCc3cccc(Cl)c3)n2)c1	64*	0.2	0.4	.	82*	.
CCCNC(=O)c1c[nH]c2ccc(S(=O)(=O)N(C)c3ccc(OCC)cc3)cc2c1=O	83*	0.6	0.2	44	45	1
COc1ccc(CC(=O)OCC(=O)Nc2ncc(Cl)cc2Cl)cc1	53*	0.4	0.5	-2	64*	-1
